Laboratory results taken from PubChem BioAssay.
Calls of active or inactive are those of the source.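 The calls were made as follows, unless noted: active = visually confirmed hit in the image check and inhibition above 20%; inconclusive = visually confirmed hit but inhibition not above 20%; inactive = no visual hit in the image check.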

Key:
[1] = inhibitors of TNFa-induced NFkB p65 translocation, primary screen, imaging, HUVEC, MLSMR starter and 10KST1 sets (AID 438;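 active = inhibition above 20% together with a positive visual image hit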;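 also: compound added about 3h40 before a 20 min TNFalpha stimulation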;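 as to inhibition: signal is the nuclear over cytoplasmic p65 intensity ratio per well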); settings: HUVEC TNFa-induced p65 nuclear translocation; cell count: measured here: nuclei count (cytotoxicity indicator), at 2.08 µM; inhibition: at 2 µM, stronger effect = higher value, 0% TNFa-plus-vehicle, 100% no-TNFa wells
[2] = reduction of polyQ htt aggregates in cells – imaging, exon1htt(103Q)mCFP cells, high-content imaging, primary screen (AID 483;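 active = visual image review flags a hit and inhibition of aggregation exceeds 20%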;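 also: compound exposure lasted 3 days before fixation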;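 as to nuclei count: percent of the per-plate median nuclei count of sample wells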); settings: exon1htt(103Q)mCFP cell line, aggregate imaging, at 2 µM; inhibition of aggregation: stronger effect = higher value; nuclei count: measured here: cell count, toxicity
[3] = endothelial E-selectin expression blockers – imaging, HUVEC, immunofluorescence, MLSMR starter and 10KST1 sets, primary screen (AID 487); settings: HUVEC TNFalpha-induced E-selectin immunofluorescence imaging, at 2 µM; inhibition: stronger effect = higher value; nuclei count: measured here: cell number, toxicity;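 as to inhibition: signal is fraction of cell area covered by stained E-selectin grains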;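 as to nuclei count: 100% = median nuclei count of all wells on the same plate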
[4] = target: Voltage-gated potassium channel subunit beta-2 (Rattus norvegicus) (UniProt P62483); experiment: inhibitors of rat Kvbeta2 reductase activity – biochemical, NADPH fluorescence, primary screen (AID 622;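 active = fluorescence slope higher than the sample average by over 3 SD, cut at about -0.22 in these data, passing the limit was not always enough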;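 also: slope of raw intensity against log time taken from 70 to 1610 s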); settings: recombinant KvBeta, 4-cyanobenzaldehyde reduction, at 10 µM, stronger effect = higher value
Chain of Voltage-gated potassium channel subunit beta-2 (Rattus norvegicus) (P62483 whole entry, looked up): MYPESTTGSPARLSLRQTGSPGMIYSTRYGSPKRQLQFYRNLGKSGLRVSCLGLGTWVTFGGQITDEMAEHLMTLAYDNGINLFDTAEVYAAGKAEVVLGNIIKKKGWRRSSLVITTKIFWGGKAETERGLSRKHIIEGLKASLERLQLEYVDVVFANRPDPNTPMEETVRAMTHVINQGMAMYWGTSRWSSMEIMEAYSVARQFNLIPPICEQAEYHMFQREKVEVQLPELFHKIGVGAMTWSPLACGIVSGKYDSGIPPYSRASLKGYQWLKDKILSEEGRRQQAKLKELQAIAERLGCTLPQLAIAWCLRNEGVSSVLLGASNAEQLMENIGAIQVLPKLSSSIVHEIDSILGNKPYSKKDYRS

[5] = target: Voltage-gated potassium channel subunit beta-2 (Rattus norvegicus) (UniProt P62483); experiment: enhancers of rat Kvbeta2 NADPH turnover – biochemical, NADPH fluorescence, primary screen (AID 623;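 active = NADPH fluorescence slope more negative than the mean of all samples by about 3 SD, 99.7% confidence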;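 also: fluorescence intensity change per second fitted from 20 to 320 s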); settings: Recombinant KvBeta, NADPH fluorescence decrease slope, 10 min; at 10 µM; stronger effect = lower value
[6] = target: Alpha-2C adrenergic receptor (Homo sapiens) (UniProt P18825); experiment: compounds altering alpha2C-coupled GIRK flux – cell-based, HEK293 alpha2C/GIRK1/2, thallium flux, primary screen (AID 624;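 active = fluorescence slope after compound addition differing from the mean of all screened samples at 99.7% confidence, in either direction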;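 also: slope of fluorescence ratio to pre-addition baseline per second over 15 to 24 s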); settings: thallium flux BTC fluorescence, at 10 µM, actives lie on both sides
Chain of Alpha-2C adrenergic receptor (Homo sapiens) (P18825 whole entry, looked up): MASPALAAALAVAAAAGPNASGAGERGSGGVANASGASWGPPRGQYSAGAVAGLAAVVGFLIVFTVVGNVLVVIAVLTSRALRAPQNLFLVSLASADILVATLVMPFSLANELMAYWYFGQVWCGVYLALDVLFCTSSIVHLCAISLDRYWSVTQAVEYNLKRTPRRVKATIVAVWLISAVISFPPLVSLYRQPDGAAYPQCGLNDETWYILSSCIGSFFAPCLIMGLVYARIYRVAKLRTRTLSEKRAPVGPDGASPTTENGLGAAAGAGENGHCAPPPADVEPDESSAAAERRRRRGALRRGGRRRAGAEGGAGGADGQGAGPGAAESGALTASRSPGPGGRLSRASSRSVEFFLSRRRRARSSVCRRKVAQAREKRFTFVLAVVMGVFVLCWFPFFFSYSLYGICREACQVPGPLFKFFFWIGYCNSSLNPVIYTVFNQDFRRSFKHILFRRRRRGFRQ

[7] = blockers of RIG-like receptor reporter activation – cell-based, Sendai virus stimulus, luciferase, 10K MLSCN set, TLR/RLR signaling modifier project, primary screen (AID 602276;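 active = inhibition at or above 50% at 10 µM; inactive = inhibition below 50%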;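 also: firefly luciferase from ISG56 promoter only with Renilla not read in this screen; 0% = Sendai virus plus DMSO and 100% = medium plus DMSO without virus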); settings: HEK293 RL24 IRF3 luciferase reporter, at 10 µM, stronger effect = higher value
[8] = TLR3 IRF3 reporter activation blockers – cell-based, poly I:C stimulus, luciferase, 10K MLSCN set, primary screen (AID 602277;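 active = inhibition of the reporter signal at or above 50%; inactive = inhibition below 50%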); settings: HEK293-TLR3 RL24 IRF3 luciferase reporter, at 10 µM, stronger effect = higher value

| SMILES | cell count [1] | inhibition [1] | inhibition of aggregation [2] | nuclei count [2] | inhibition [3] | nuclei count [3] | fluorescence slope [4] | NADPH fluorescence slope [5] | slope [6] | inhibition [7] | inhibition [8] |
| --- | --- | --- | --- | --- | --- | --- | --- | --- | --- | --- | --- |
| O=C(Cc1c(F)cccc1Cl)Nc1ccncc1 | 285 | 4.3% (inactive) | 1% (inactive) | 104% | -34.2% (inactive) | 124% | -0.334 (inactive) | 2.5e-05 (inactive) | 0.00621 (inactive) | 12.9% (inactive) | 11.9% (inactive) |
| CCN(CCCNC(=O)C1CCCN(S(=O)(=O)c2cnc[nH]2)C1)c1ccccc1 (stereo not drawn) | 611 | 21.8% (inactive) | -4.7% (inactive) | 100% | -91.6% (inactive) | 142% | -0.507 (inactive) | -2.4e-05 (inactive) | 0.00623 (inactive) | 5.83% (inactive) | 7.07% (inactive) |
| COc1ccccc1NC(=O)NC1(C(=O)N2CCC(O)CC2)CCCCC1 | 242 | 3.9% (inactive) | 16.6% (inactive) | 79.3% | 1.6% (inactive) | 94% | -0.605 (inactive) | 1.9e-06 (inactive) | 0.00897 (inactive) | -0.183% (inactive) | 2.89% (inactive) |
| CCOc1ccc2nc(N3CCC(C(=O)N4CCN(C5CCCCC5)CC4)CC3)sc2c1 | 594 | -0.8% (inactive) | -15.4% (inactive) | 103% | -54% (inactive) | 107% | -0.553 (inactive) | 6.2e-06 (inactive) | 0.00601 (inactive) | -54.1% (inactive) | -73.6% (inactive) |
| COc1ccc(N(C)C(=O)CCS(=O)(=O)c2cccc3nonc23)cc1 | 704 | -12.2% (inactive) | 0.8% (inactive) | 108% | -32.3% (inactive) | 118% | -0.488 (inactive) | 1.2e-05 (inactive) | 0.00576 (inactive) | -4.78% (inactive) | -38.6% (inactive) |
| Cc1ccc2nc(-c3ccc(S(=O)(=O)N4CCOCC4)cc3)cn2c1 | 591 | -9.3% (inactive) | -9.3% (inactive) | 96.7% | 7.4% (inactive) | 89.1% | -0.0874 (active) | 1e-05 (inactive) | 0.00713 (inactive) | 5.63% (inactive) | -13.9% (inactive) |
| COCCNC(=O)CN1CCC(NC(=O)Nc2ccc(C(F)(F)F)cc2)CC1 | 515 | 0.8% (inactive) | -24.7% (inactive) | 70.9% | -85% (inactive) | 96.8% | -0.296 (inactive) | -4.5e-05 (inactive) | 0.0053 (inactive) | 5.43% (inactive) | 3.51% (inactive) |
| CCOc1ccc(S(=O)(=O)n2c(C)nc3ccccc32)cc1 | 781 | -5.8% (inactive) | -0.6% (inactive) | 101% | -99.9% (inactive) | 115% | -0.627 (inactive) | 9.2e-06 (inactive) | 0.00517 (inactive) | 49.1% (inactive) | 5.17% (inactive) |
| Cc1ccc(S(=O)(=O)N2CCN(C(=O)CN3CCOCC3)C2C(C)C)cc1 (stereo not drawn) | 309 | -5% (inactive) | -6.9% (inactive) | 105% | -99.4% (inactive) | 105% | -0.621 (inactive) | 6.8e-06 (inactive) | 0.0064 (inactive) | 4.53% (inactive) | 12.9% (inactive) |
| CCOCCCNC(=O)C(c1ccccc1)N(Cc1ccc2c(c1)OCO2)C(=O)CNC(C)=O (stereo not drawn) | 220 | 10.9% (inactive) | 0.6% (inactive) | 94.8% | -63.6% (inactive) | 95.1% | -0.562 (inactive) | -2.1e-05 (inactive) | 0.00624 (inactive) | 10.2% (inactive) | 16.2% (inactive) |
| COC(=O)Cn1c(CN2CCOCC2)nc2c1c(=O)n(C)c(=O)n2C | 666 | -18.4% (inactive) | 6.2% (inactive) | 95.4% | -0.7% (inactive) | 114% | -0.418 (inactive) | -5.7e-05 (inactive) | 0.00632 (inactive) | 6.17% (inactive) | 32.9% (inactive) |
| O=C(NCc1ccc2c(c1)OCO2)C1CCCN(S(=O)(=O)c2cccc3cccnc23)C1 (stereo not drawn) | 741 | -8% (inactive) | 20.4% (inactive) | 125% | -40.6% (inactive) | 104% | -0.527 (inactive) | -6.1e-05 (inactive) | 0.00698 (inactive) | 15.2% (inactive) | 40.4% (inactive) |
| CN(CC(=O)Nc1ccc(F)c(Cl)c1)S(=O)(=O)c1cccc2nsnc12 | 615 | -19.8% (inactive) | 5.8% (inactive) | 64.7% | -18.3% (inactive) | 108% | -0.34 (inactive) | -3.5e-05 (inactive) | 0.00478 (inactive) | -14.7% (inactive) | 98.7% (active) |
| COc1ccc(-c2cc(N3CCCC3)n3ncnc3n2)cc1 | 640 | 11.9% (inactive) | 7.3% (inactive) | 118% | -3.2% (inactive) | 102% | -0.473 (inactive) | -2.2e-05 (inactive) | 0.00575 (inactive) | -11.3% (inactive) | -11.7% (inactive) |
| CC(=O)Nc1nc2c(c3c1c(=O)oc1ccccc13)CC(C)CC2 (stereo not drawn) | 509 | -11.6% (inactive) | 14.7% (inactive) | 61.9% | 13.1% (inactive) | 82.7% | -0.457 (inactive) | -1.3e-05 (inactive) | 0.00575 (inactive) | 12.8% (inactive) | 32.3% (inactive) |
| CCC(=O)N/C(N)=N/c1nc(C)c2cc(OC)ccc2n1 | 730 | 10.7% (inactive) | -24.4% (inactive) | 95.9% | 9.1% (inactive) | 92.1% | -0.378 (inactive) | -1.1e-05 (inactive) | 0.00511 (inactive) | -62.4% (inactive) | -122% (inactive) |
| COc1ccc(CC(=O)N2CCOCC2)cc1OC | 383 | -0.8% (inactive) | 4.3% (inactive) | 106% | -53.3% (inactive) | 111% | -0.428 (inactive) | -5.5e-05 (inactive) | 0.00535 (inactive) | 15.7% (inactive) | 26.1% (inactive) |
| COc1ccc(S(=O)(=O)Cc2ccc(C(=O)N3CCN(Cc4ccccc4)CC3)o2)cc1 | 583 | -4.8% (inactive) | 21.6% (inactive) | 98.6% | -37.7% (inactive) | 121% | -0.588 (inactive) | -1.9e-05 (inactive) | 0.0068 (inactive) | -3.69% (inactive) | 28.9% (inactive) |
| COc1ccc(N2CCN(C(=O)CCNS(=O)(=O)c3ccc(Br)s3)CC2)cc1 | 338 | 2.9% (inactive) | -0.1% (inactive) | 101% | -297% (inactive) | 108% | -0.423 (inactive) | -0.000118 (inactive) | 0.00529 (inactive) | 7.87% (inactive) | 12.4% (inactive) |
| CCOc1ccc2c(O)csc2c1 | 393 | 2% (inactive) | 7.4% (inactive) | 109% | 7.7% (inactive) | 103% | -0.371 (inactive) | -4.2e-05 (inactive) | 0.0033 (inactive) | 8.13% (inactive) | 10.6% (inactive) |
| Cc1cnc(NC(=O)CSc2nc3ccccc3c(=O)[nH]2)s1 | 281 | 8.9% (inactive) | -0.5% (inactive) | 99.4% | 65% (active) | 98.4% | -0.427 (inactive) | 5.1e-05 (inactive) | 0.00477 (inactive) | 2.98% (inactive) | -0.232% (inactive) |
| O=C1CC(Sc2nnc(-c3ccccc3)o2)C(=O)N1c1ccccc1 (stereo not drawn) | 677 | -1.1% (inactive) | 3.6% (inactive) | 105% | -12.2% (inactive) | 91.1% | -0.404 (inactive) | -6.5e-05 (inactive) | 0.00487 (inactive) | 4.52% (inactive) | 3.11% (inactive) |
| O=C(NCc1cccnc1)c1ccc(Cl)c(Cl)c1 | 751 | -5% (inactive) | 25.4% (inactive) | 102% | 16.9% (inactive) | 102% | -0.639 (inactive) | -5.9e-06 (inactive) | 0.00439 (inactive) | 17% (inactive) | 7.17% (inactive) |
| Cn1c(SCc2ccccc2)nnc1C1CCCNC1 (stereo not drawn) | 784 | -2.3% (inactive) | 0.6% (inactive) | 100% | 10.3% (inactive) | 125% | -0.327 (inactive) | 1.3e-05 (inactive) | 0.00512 (inactive) | 10.3% (inactive) | 15.2% (inactive) |
| COC(=O)c1ccc(COc2ccc(C3C4=C(CCCC4=O)Nc4onc(C)c43)cc2)cc1 (stereo not drawn) | 303 | -4.7% (inactive) | -8.3% (inactive) | 112% | -68.7% (inactive) | 118% | -0.479 (inactive) | -1.7e-05 (inactive) | 0.00693 (inactive) | -12.9% (inactive) | -23% (inactive) |
| c1ccc(-c2nc3ccccc3nc2-c2ccccn2)nc1 | 746 | -8.5% (inactive) | 4.8% (inactive) | 93.9% | -17.4% (inactive) | 118% | -0.491 (inactive) | -3.4e-05 (inactive) | 0.0056 (inactive) | 11.1% (inactive) | 14.2% (inactive) |
| O=C1c2ccccc2C(=O)N1CCCn1nnc(-c2ccc(N3CCOCC3)cc2)n1 | 319 | -8.2% (inactive) | 28% (inactive) | 111% | -80.5% (inactive) | 109% | -0.619 (inactive) | -1.3e-05 (inactive) | 0.00347 (inactive) | 15.2% (inactive) | 21.3% (inactive) |
| CCCNC(=O)C1CCN(S(=O)(=O)c2ccc3nc4c(c(C(=O)O)c3c2)CCCCC4)CC1 | 637 | 1.3% (inactive) | -1.8% (inactive) | 119% | -26.6% (inactive) | 118% | -0.531 (inactive) | 2e-05 (inactive) | 0.00704 (inactive) | 8.11% (inactive) | 12.8% (inactive) |
